From PubChem BioAssay (NCATS)
Records with an inconclusive call do not appear. A call without a number means that no potency is given here. Calls of active or inactive are those of the source. Calls follow the shape of the dose curve; as a rule, active = well fitted curve in the direction sought with a large enough effect; inconclusive = small, poorly fitted or top-dose-only effect, or another doubt; inactive = no such curve, though single readings can be large; an effect the other way counts as inactive or inconclusive. Square brackets hold non-standard residues; d marks the D form. Peptide text beside a SMILES is read from it. * marks the point of attachment. ξ: configuration not given here. Hexanoyl = CCCCCC(=O)*; ξL = CC(C)CC(N)C(=O)O

Columns and labels:
[1] = HPAF-II 24hr Apoptosis Induction qHTS against the NCATS CANVASS Library (AID 1347356)
Outline: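 Apoptosis induction in HPAF-II pancreatic cancer cells is measured as caspase-3/7 luminescence after a 24-hour exposure to compounds.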

[2] = HEK293 18hr Apoptosis Induction qHTS against the NCATS CANVASS Library (AID 1347357)
Outline: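 Luminescent caspase-3/7 signal is measured in HEK293 cells exposed for 18 hours to an 11-point concentration series; doxorubicin serves as the plate control.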

[3] = HPAF-II 12hr Apoptosis Induction qHTS against the NCATS CANVASS Library (AID 1347358)
Outline: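 Apoptosis in HPAF-II pancreatic cancer cells is scored as caspase 3/7 luminescence following a 12-hour exposure to an 11-point compound series.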

[4] = HEK293 24hr Apoptosis Induction qHTS against the NCATS CANVASS Library (AID 1347359)
Outline: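 HEK293 cells, 500 per well, exposed to an 11-point compound series for 24 hours at 37 degrees C. Caspase 3/7 activity read by Caspase-Glo luminescence (DEVD substrate) after 15 min at room temperature.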

[5] = HPAF-II 18hr Apoptosis Induction qHTS against the NCATS CANVASS Library (AID 1347360)
Outline: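 Apoptosis was scored as caspase-3/7 activity in HPAF-II pancreatic cancer cells treated 18 hours with an 11-point concentration series.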

[6] = HEK293 12hr Apoptosis Induction qHTS against the NCATS CANVASS Library (AID 1347361)
Outline: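 Apoptosis in HEK293 was scored as caspase-3/7 luminescence following 12 h treatment with a compound concentration series in qHTS format.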

[7] = system: NAD(P)H diaphorase (Clostridium kluyveri); assay: Diaphorse counterscreen qHTS: Assay Interference Panel against the NCATS CANVASS Library (AID 1347362)
Outline: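 Clostridium kluyveri diaphorase in PBS + 0.01% Tween-20 preincubated 15 min with compounds. Resazurin and NADH then added for 5 min at room temperature in the dark; resorufin fluorescence read (ex 525, em 598).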

[8] = target: Luciferin 4-monooxygenase (Photinus pyralis) (UniProt P08659); assay: Firefly luciferase counterscreen qHTS: Assay Interference Panel against the NCATS CANVASS Library (AID 1347363); also: potency is read from the fitted curve at half-maximal effect
Sequence of Luciferin 4-monooxygenase (Photinus pyralis) (P08659 whole entry, looked up): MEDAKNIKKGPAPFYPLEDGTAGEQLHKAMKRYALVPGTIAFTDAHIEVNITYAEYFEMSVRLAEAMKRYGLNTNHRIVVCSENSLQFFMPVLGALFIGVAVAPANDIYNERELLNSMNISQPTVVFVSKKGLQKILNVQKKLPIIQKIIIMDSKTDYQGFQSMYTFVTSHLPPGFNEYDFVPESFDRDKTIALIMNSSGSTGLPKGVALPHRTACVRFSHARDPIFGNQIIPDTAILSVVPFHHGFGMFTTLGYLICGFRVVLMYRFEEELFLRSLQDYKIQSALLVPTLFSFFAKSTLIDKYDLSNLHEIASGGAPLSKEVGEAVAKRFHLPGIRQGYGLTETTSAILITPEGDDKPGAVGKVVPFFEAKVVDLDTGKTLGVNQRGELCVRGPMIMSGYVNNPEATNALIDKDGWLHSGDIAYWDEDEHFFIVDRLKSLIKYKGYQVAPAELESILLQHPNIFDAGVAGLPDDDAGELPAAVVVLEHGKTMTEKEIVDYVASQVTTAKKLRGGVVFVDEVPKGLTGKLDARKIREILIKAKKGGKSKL
Outline: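 Purified P. pyralis luciferase (0.04 ug/mL, 4x reagent) added to Tris-acetate buffer with 0.013 mM D-luciferin, 0.013 mM ATP and 13.3 mM Mg-acetate; compounds preincubated 15 min, then luminescence read after 5 min, RT.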

[9] = KB-3-1 Cancer Cell Toxicity qHTS against the NCATS CANVASS Library (AID 1347366); also: nearly all actives have a fitted effect of over 75% in size; also: potency is read from the fitted curve at half-maximal effect
Outline: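 Seed KB-3-1 cells at 500/well in DMEM with 10% FBS, add compounds, incubate 72 hr at 37C and 5% CO2, then add CellTiter-Glo and read luminescence after 10 minutes.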

[10] = G06 Cancer Cell Toxicity qHTS against the NCATS CANVASS Library (AID 1347368); also: nearly all actives have a fitted effect of over 60% in size; also: potency is read from the fitted curve at half-maximal effect
Outline: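 Cytotoxicity toward canine glioma G06 cells is scored from cellular ATP via luminescence after 72 hr compound exposure at 500 cells/well.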

[11] = MCF7 Cancer Cell Toxicity qHTS against the NCATS CANVASS Library (AID 1347369); also: potency is read from the fitted curve at half-maximal effect
Outline: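 Cytotoxicity is measured by ATP content: MCF7 cells at 500 per well receive an 11-point compound series and, after 72 hr at 37C, are lysed with CellTiterGlo for luminescence.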

[12] = qHTS for ATAD5 Antagonist screened against the NCATS CANVASS Library (AID 1347370); also: nearly all actives have a fitted effect of over 65% in size; also: potency is read from the fitted curve at half-maximal effect
Outline: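 HEK293T cells with a stably integrated ATAD5-controlled luciferase reporter were exposed to compounds (11-pt) alongside 10 uM 5-fluorouridine as ATAD5 stabilizer for 16hr at 37C. Viability was read by CellTiter-Fluor fluorescence, then ATAD5 by luminescence.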

[13] = J3T Cancer Cell Toxicity qHTS against the NCATS CANVASS Library (AID 1347371); also: potency is read from the fitted curve at half-maximal effect
Outline: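 Viability of the J3T glioma line from dog is scored by ATP luminescence after a 72 hr incubation with natural products.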

[14] = 10-beta competent E. coli microbial cell viability qHTS against the NCATS CANVASS Library (AID 1347376); also: series mostly up to about 46 µM
Outline: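 Cytotoxicity toward competent E. coli is scored from cellular ATP content via BacTiter-Glo luminescence following overnight compound exposure at 37C, 5% CO2.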

[15] = qHTS for H2AX Agonists against the NCATS CANVASS Library (AID 1347378);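 also: phospho-H2AX S139 level in CHO-K1 lysates by TR-FRET emission ratio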; also: potency is read from the fitted curve at half-maximal effect
Outline: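 Following overnight seeding, CHO-K1 cells are incubated with a concentration series of compound for 3 hr at 37C (final DMSO 0.76%). Cells are then lysed, detection antibodies added, and emission ratio 665/620 nm recorded after 24 hr at room temperature.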

[16] = qHTS for Inflammasome Signaling Inhibitors: IL-1-beta AlphaLISA screen against the NCATS CANVASS Library (AID 1347379);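 also: human THP-1 cells primed with LPS then triggered with ATP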
Outline: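 Human THP-1 cells were pretreated 1 hr at 37 °C with compounds (up to 57.5 uM final), then stimulated with LPS (250 ng/mL final) and ATP (1.25 mM final). Secreted IL-1B was read by AlphaLISA after 16 hr.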

[17] = Inflammasome Signaling qHTS Counterscreen: IL-1-beta AlphaLISA counterscreen against the NCATS CANVASS Library (AID 1347381);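 also: cell-free check with purified IL-1β in medium and no THP-1 cells; series mostly up to about 57 µM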
Outline: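 To flag interference with the AlphaLISA read-out, a known amount of purified IL-1-beta (4 pg) replaced cell supernatant. Detection used anti-IL-1-beta acceptor beads, biotinylated antibody and streptavidin donor beads at room temperature.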

[18] = Cytotoxicity qHTS for assessment of Hepg2 cells membrane integrity screened against the NCATS CANVASS Library (AID 1347387)
Outline: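 Fluorescence proportional to lysed-cell number, from LDH leaking out of HepG2 cells exposed 5 hr at 37C to 0.59 nM - 46 uM compound (11-point qHTS), is measured after 10 min with CytoTox-ONE.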

[19] = qHTS for activators of dead-cell proteases activity screened against the NCATS CANVASS Library (AID 1347392);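 also: luminescence from protease leaking out of membrane-damaged cells cleaving impermeant substrate; rising signal means more cytotoxicity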
Outline: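 HepG2 cells, 2000/well, attached 18 h at 37C, then exposed to compounds (11-point qHTS) for 5 h. Dead-cell protease release read as luminescence from cell-impermeant AAF-aminoluciferin substrate after 15 min at room temperature.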

[20] = Redox Reaction Profiling qHTS: Assay Interference Panel against the NCATS CANVASS Library (AID 1347401)
Outline: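 Compounds in 11-point series incubated with 5 uM resazurin and 200 uM DTT in 50 mM HEPES pH 7.3, 50 mM NaCl. Resorufin fluorescence (Ex 525/Em 598) read before and after 15 min in the dark.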

SMILES | outcome [1] | Potency [2] | Potency [3] | Potency [4] | Potency [5] | outcome [6] | Potency [7] | Potency [8] | Potency [9] | Potency [10] | Potency [11] | Potency [12] | Potency [13] | outcome [14] | Potency [15] | Potency [16] | outcome [17] | outcome [18] | Potency [19] | Potency [20]
CCCCCC(=O)N[C@@H](CC(C)C)C(=O)N[C@H](C=O)CCC(=O)O (Hexanoyl-Leu-Glu-aldehyde) | inactive | inactive | inactive | inactive | inactive | inactive | inactive | inactive | inactive | inactive | inactive | inactive | inactive | inactive | inactive | inactive | inactive | inactive | inactive | inactive
O=c1cc(-c2ccc(O)cc2)oc2cc(O)c([C@@H]3OC(CO)[C@H](O)[C@@H](O)[C@H]3O)c(O)c12 (some centres undefined) | inactive | inactive | inactive | inactive | inactive | inactive | inactive | inactive | inactive | inactive | inactive | inactive | inactive | inactive | inactive | inactive | inactive | inactive | inactive | inactive
C/C=C(/CO)C(=O)O[C@@H]1[C@H](O)[C@@H](C(=O)OC)O[C@@H]2C[C@H]3OC(n4cnc5c(N)ncnc54)[C@H](OC)[C@H]3O[C@@]12O (some centres undefined) | inactive | inactive | inactive | inactive | inactive | inactive | inactive | inactive | inactive | inactive | inactive | inactive | inactive | inactive | inactive | inactive | inactive | inactive | inactive | 
CC1(C)CC[C@]2(CO)CC[C@]3(C)C(=CCC4[C@@]5(C)CC[C@H](O)C(C)(C)C5CC[C@]43C)C2C1 (some centres undefined) | inactive | inactive | inactive | inactive | inactive | inactive | inactive | inactive | inactive | inactive | inactive | inactive | inactive | inactive | inactive | inactive | inactive | inactive | inactive | inactive
[C-]#[N+][C@@]12C(=O)[C@@H]3[C@@H](O[C@@]4(C(=O)N(C)c5cccc1c54)C3(C)C)C(=O)[C@@]2(C)C=C | inactive | inactive | inactive | inactive | inactive | inactive | inactive | inactive | inactive | inactive | inactive | inactive | inactive | inactive | inactive | inactive | inactive | inactive | inactive | inactive
C=C(Cl)[C@](Cl)(CBr)CC[C@@H](Br)C(C)(C)Cl | inactive | inactive | inactive | inactive | inactive | inactive | inactive | inactive | 20.9 µM (active) | inactive | 6.59 µM (active) | 23.4 µM (active) | 4.18 µM (active) | inactive | 4.86 µM (active) | 4.85 µM (active) | inactive |  |  | inactive
CCC(C)=C1OC(=O)[C@H](C)[C@H](O)[C@H](Cc2cccnc2)NC(=O)C(NC(=O)c2ncccc2O)C(C)OC1=O (some centres undefined) | inactive | inactive | inactive | inactive | inactive | inactive |  | inactive | inactive | inactive | inactive | inactive | inactive | inactive | inactive | inactive | inactive | inactive | inactive | inactive
CN1CC[C@@]2([C@@]34CCN(C)[C@@H]3Nc3ccccc34)c3ccccc3N[C@@H]12 | inactive | inactive | inactive | inactive | inactive | inactive | inactive | inactive | inactive |  | inactive | inactive | inactive | inactive | inactive | inactive | inactive | inactive | inactive | inactive
C/C=C1/C2=CCCN3C(=O)O[C@H]([C@H]1O)[C@H]23 | inactive | inactive | inactive | inactive | inactive | inactive | inactive | inactive | inactive | inactive |  | inactive | inactive |  |  | inactive | inactive | inactive | inactive | inactive
COc1ccc([C@@H]2c3cc4c(cc3C(=O)C(C)C2C)OCO4)cc1OC (some centres undefined) | inactive | inactive | inactive | inactive | inactive | inactive | inactive | inactive | inactive | inactive | inactive |  | inactive | inactive | inactive | inactive | inactive | inactive | inactive | inactive
CC[C@@H]1C[C@@]2(CC)OC(=O)[C@@]3(CC)[C@H](CC)[C@@H]1[C@@H]23 | inactive | inactive | inactive | inactive | inactive | inactive | inactive | inactive | inactive | inactive |  | inactive | inactive | inactive | inactive | inactive | inactive | inactive | inactive | inactive
O=C1CC(c2ccc(O)cc2)Oc2ccccc21 (centres undefined) | inactive | inactive | inactive | inactive | inactive | inactive | inactive | 5.44 µM (active) | inactive |  | inactive | inactive | inactive |  | inactive |  | inactive | inactive | inactive | inactive
C/C(=C\[C@@H](C)CC/C=C/CC/C=C/C(=O)O)[C@@H](O)[C@H](C)C(=O)CCCC1CC(=O)NC(=O)C1 | inactive | inactive | inactive | inactive | inactive | inactive | inactive | inactive | inactive | inactive | inactive | inactive | inactive | inactive | inactive | inactive | inactive | inactive | inactive | 
C=C[C@@]1(C)CC[C@@H]([C@H](C)C(C)=O)O1 | inactive | inactive | inactive | inactive | inactive | inactive | inactive | inactive | inactive | inactive | inactive | inactive | inactive | inactive | inactive | inactive | inactive | inactive | inactive | inactive
COC(=O)[C@]1([C@H]2CCC(=O)O2)CC(=O)c2c(O)cc(C)cc2O1 | inactive | inactive | inactive | inactive | inactive | inactive | inactive | inactive | inactive | inactive | inactive | inactive | inactive | inactive | inactive | inactive | inactive | inactive | inactive | inactive
CC(=O)N[C@H](C)c1nc(/C=C/C=C/C(=O)CC2CC(=O)CC[C@]2(C)O)cs1 (some centres undefined) | inactive | inactive | inactive | inactive | inactive | inactive | inactive | inactive | inactive | inactive | inactive | inactive | inactive | inactive | inactive | inactive | inactive | inactive | inactive | inactive
CC[C@@H](C)[C@H]1NC(=O)C(CC(C)C)NC(=O)[C@@H](CC(C)C)NC(=O)[C@H](Cc2c[nH]c3ccccc23)NC(=O)CNC(=O)[C@@H](CC(N)=O)NC1=O (stereo partly drawn) (cyclo(GW[dL][ξL][dI][dN])) | inactive | inactive | inactive | inactive | inactive | inactive | inactive | inactive |  |  |  | inactive |  | inactive | inactive | inactive | inactive |  |  | inactive
C/C1=C/[C@@H](C)[C@H](O)C/C=C/CC/C=C/C(=O)O[C@@H]1[C@H](C)C(=O)CCCC1CC(=O)NC(=O)C1 | inactive | inactive | inactive | inactive | inactive | inactive | inactive | inactive | inactive | 4.69 µM (active) | inactive | 20.9 µM (active) |  | inactive | inactive | inactive | inactive | inactive | inactive | inactive
